From PubChem BioAssay
ELG1 DNA repair = qHTS screen for small molecules that inhibit ELG1-dependent DNA repair in human embryonic kidney (HEK293T) cells expressing luciferase-tagged ELG1. HEK293T ELG1-luciferase reporter, luminescence, 16 h; DNA damage induced by 5-fluorouridine. 330,000 compounds, 2.3% hits. Potency, µM (series often up to 46.1 µM), hits mostly inhibitors; also: nearly all actives have a fitted effect of over 55% in size
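HEK293T cells expressing luciferase-tagged ELG1 (2,000/well) received 5-Fluorouridine plus compound or DMSO for 16 hr at 37 °C. Luciferase was read by ONE-Glo luminescence after 30 min at room temperature.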
IL-1B inflam inh = qHTS for Inhibitors of Inflammasome Signaling: IL-1-beta AlphaLISA Primary Screen; 360,000 compounds, 4.7% hits; activity change, % at 57.5 µM; AID 743279, 2014; THP-1 LPS/ATP IL-1B secretion, AlphaLISA, 16 h; hits give low values; in the data active = activity change below about -50%; inconclusive = mostly about -30% to -49%
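THP-1 cells pretreated 1 hr with compounds (up to 57.5 uM final), then stimulated with LPS (250 ng/mL final) plus ATP (1.25 mM final); secreted IL-1B measured by AlphaLISA after 16 hr, decreased signal indicating inhibition.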
Giardia killer = Small Molecules that selectively kill Giardia lamblia: qHTS. 340,000 compounds, 0.15% hits. activity change, % at 7.66 µM, hits read low. Giardia lamblia trophozoite viability; in the data active = activity change below about -80%; inconclusive = between about -30% and that limit;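 also: parasites exposed to compound for two days anaerobically before the ATP read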
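ATP-content bioluminescence gauges trophozoite survival. Cells (100/well) receive compound and incubate anaerobically for 48 hrs at 37 deg C; detection reagent follows for 15-30 min at room temperature.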
TDP1 cell noCPT = qHTS for Inhibitors of human tyrosyl-DNA phosphodiesterase 1 (TDP1): qHTS in cells in absence of CPT; DT40 Tdp1-/- hTDP1 cells, no CPT, ATP luminescence, 48 h; Potency, µM (series often up to 46.2 µM), usual class: inhibitors; 420,000 compounds, 15% hits; AID 686978, 2013; also: nearly all actives have a fitted effect of over 55% in size
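No-CPT arm: Tdp1-/-;hTDP1 DT40 cells (400/well) plus compounds, incubated ≥48 hr at 37 °C. Readout CellTiter-Glo luminescence.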
TDP1 block = qHTS Assay for Inhibitors of Tyrosyl-DNA Phosphodiesterase (TDP1) | Tyrosyl-DNA phosphodiesterase 1 (Homo sapiens), Q9NUW8 | 350,000 compounds, 0.28% hits | recombinant TDP1, AlphaScreen DNA substrate cleavage | Potency, µM (top dose mostly 130 µM), hits mostly inhibitors; also: nearly all actives have a fitted effect of over 40% in size
Target sequence (Q9NUW8 whole entry, looked up): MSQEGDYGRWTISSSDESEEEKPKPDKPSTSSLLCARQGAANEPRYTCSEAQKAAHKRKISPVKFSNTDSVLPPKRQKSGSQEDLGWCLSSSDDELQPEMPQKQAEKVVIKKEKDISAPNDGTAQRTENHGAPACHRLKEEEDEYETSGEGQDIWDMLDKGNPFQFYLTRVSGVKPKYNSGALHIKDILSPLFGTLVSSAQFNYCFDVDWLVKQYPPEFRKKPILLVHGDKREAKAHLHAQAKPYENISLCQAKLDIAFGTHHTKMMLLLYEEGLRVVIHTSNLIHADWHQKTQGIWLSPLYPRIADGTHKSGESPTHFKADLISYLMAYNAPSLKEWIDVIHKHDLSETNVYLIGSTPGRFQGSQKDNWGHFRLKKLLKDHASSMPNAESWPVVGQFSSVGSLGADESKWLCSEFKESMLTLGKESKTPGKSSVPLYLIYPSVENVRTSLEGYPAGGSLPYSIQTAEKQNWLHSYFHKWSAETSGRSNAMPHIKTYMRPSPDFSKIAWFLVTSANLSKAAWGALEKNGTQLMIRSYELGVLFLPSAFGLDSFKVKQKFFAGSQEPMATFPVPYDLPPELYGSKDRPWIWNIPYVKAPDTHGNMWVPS
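Enzyme-compound mixtures sat 15 min at room temperature, followed by a 5 min reaction with 15 nM final substrate and 10 min with AlphaScreen beads. Recombinant human Tdp1 was used at 1 nM final.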
DT40 TDP1 CPT = qHTS for Inhibitors of human tyrosyl-DNA phosphodiesterase 1 (TDP1): qHTS in cells in presence of CPT. chicken DT40 Tdp1-/-;hTDP1 cells + 20 nM CPT, ATP luminescence, 48 h. Potency, µM (series often up to 46.2 µM), most hits filed as inhibitors. 420,000 compounds, 12% hits. AID 686979, 2013; also: nearly all actives have a fitted effect of over 55% in size
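Chicken DT40 Tdp1-/- cells stably complemented with human TDP1 were seeded at 400 cells/well in medium containing 20 nM camptothecin, exposed to pin-transferred compounds, and grown at 37 °C for at least 48 hr. Viability was read as ATP luminescence.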
Hits are given with their value; n = inactive; u = inconclusive; x = no result given. Compounds with a hit are over-represented: about 19% of the library has one in this group of screens. Unless noted, calls follow the shape of the dose curve; as a rule, active = well fitted curve in the direction sought with a large enough effect; inconclusive = small, poorly fitted or top-dose-only effect, or another doubt; inactive = no such curve, though single readings can be large; an effect the other way counts as inactive or inconclusive.

SMILES	ELG1 DNA repair	IL-1B inflam inh	Giardia killer	TDP1 cell noCPT	TDP1 block	DT40 TDP1 CPT
CC(C)c1ccc(NS(=O)(=O)c2ccc3nc(-c4ccccc4)[nH]c3c2)cc1	x	x	x	u	n	15µM
Nc1c(C(=O)NCCc2ccc(Cl)cc2)sc2ccc(S(=O)(=O)N3CCCCC3)cc12	u	x	x	x	n	x
COc1ccc(/C=N/NC(=O)c2ccc(CN3c4cccc5cccc(c45)S3(=O)=O)cc2)cc1	u	n	n	u	n	n
c1ccc(-c2csc(Nc3nc(N4CCOCC4)nc(N4CCOCC4)n3)n2)cc1	5.8µM	u	n	10.3µM	n	u
COCCNc1nc(-c2c(C)noc2C)nc2ccccc12	x	x	x	n	x	n
Cc1cc(C)c(NC(=O)CN(C)C(=O)CNC(=O)c2cccs2)c(C)c1	u	n	n	n	n	n
CC(C)C[C@@H](CN1CCCC1CN1C(=S)NC[C@@H]1Cc1ccc(O)cc1)N1C[C@H](Cc2ccc(O)cc2)N(CC2CCCCC2)C1=S (some centres undefined)	x	-86.6	n	14.6µM	x	20.6µM
O=C(NCCN1CCC(n2c(=O)[nH]c3ccccc32)CC1)c1ccncc1	x	n	x	n	x	n
CC1(C)CC(=O)C=C(c2cccs2)C1	x	n	n	x	x	n
COc1cc(C(=O)NC(=S)NNC(=O)c2ccc3c(c2)OCO3)cc(OC)c1OC	16.4µM	n	n	u	n	u
Cc1nc2nc(NC(=O)c3ccccc3F)[nH]n2c(=O)c1Cl	x	x	x	n	n	n
CCn1c(=O)c2c(nc3n2CC(C)CN3CCc2ccccc2)n(C)c1=O (centres undefined)	u	n	n	u	n	20.6µM
CCOc1ccc(CCNC(=O)c2cc3c(=O)n(C)c4ccccc4c3n2C)cc1OCC	x	x	x	12µM	n	23µM
CC(C)Cc1nn2c(=O)cc(COC(=O)c3cccc(NC(=O)c4ccccc4)c3)nc2s1	x	x	x	n	n	n
CC1CCC(N(CCCN)Cc2ccco2)CC1C (centres undefined)	n	u	n	21µM	n	29µM
O=C(COc1c(F)c(F)c(C(F)(F)F)c(F)c1F)Nc1ccc(N2CCOCC2)c(Cl)c1	n	u	n	u	n	u
Cc1noc(C)c1CSCC(=O)Nc1cccc(C(F)(F)F)c1	n	n	n	n	n	n
O=C1c2ccccc2C(Nc2ccc(F)c(Cl)c2)N1c1ccccn1 (centres undefined)	n	n	n	u	n	16.4µM
COc1ccc(NC(=O)CN(C)C(=O)c2cccc(S(=O)(=O)N3CCN(Cc4ccccc4)CC3)c2)cc1	n	n	n	12µM	n	18µM
CN(C1CCCCC1)S(=O)(=O)c1ccc2c(c1)c(=O)c(C(=O)NCc1ccc(F)cc1)cn2C	x	x	x	n	n	u
Cc1onc(-c2c(Cl)cccc2Cl)c1C(=O)NC1CCCCC1	n	n	n	9.2µM	x	u
Oc1ccccc1-c1nc(NCC2CCCO2)c2ccccc2n1 (centres undefined)	23.1µM	u	n	u	n	u
CCOC(=O)c1cc2occc2n1CC(=O)Nc1ccc(OC)cc1OC	n	n	n	u	n	23µM
COC1C=CO[C@@]2(C)Oc3c(C)c(O)c4c(O)c(c5c(nc6cc(C)ccn65)c4c3C2=O)NC(=O)/C(C)=C\C=CC(C)C(O)[C@@H](C)C(O)C(C)[C@@H](OC(C)=O)C1C (some centres undefined)	x	x	x	x	n	x
O=[N+]([O-])c1ccc2[nH]c(=S)sc2c1	x	n	n	21µM	x	23µM
COC(=O)c1cc2oc3ccccc3c2n1Cc1nc(-c2cccc(C)c2)oc1C	x	x	x	n	n	n
CCCCCC(=O)N1C[C@H](n2cc(-c3ccc(F)cc3)nn2)[C@@H](O)C[C@@H]1c1ccc(OC)cc1	x	n	x	n	x	n
